The full ranking holds about 140,000 sequences; the median of “enrichment ratio after two sorts for PhoP signalling” is about 0, and the highest 2% start at about 11. The sample holds the highest values, similar sequences and a random draw of the others, so the mix is not that of the screen.
B1: PhoQ; a variant is named by its letters at X, in order, P23837 (parent)
chain: MKKLLRLFFPLSLRVRFLLATAAVVLVLSLAYGMVALIGYSVSFDKTTFRLLRGESNLFYTLAKWENNKLHVELPENIDKQSPTMTLIYDENGQLLWAQRDVPWLMKMIQPDWLKSNGFHEIEADVNDTSLLLSGDHSIQQQLQEVREDDDDAEMTHSVAVNVYPATSRMPKLTIVVVDTIPVELKSSYMVWSWFIYVLSANLLLVIPLLWVAAWWSLRPIEALAKEVRELEEHNRELLNPATTRELTSLVRNLNRLLKSERERYDKYRTTLTDLTHSLKTPLXXLQXXLRSLRSEKMSVSDAEPVMLEQISRISQQIGYYLHRASMRGGTLLSRELHPVAPLLDNLTSALNKVYQRKGVNISLDISPEISFVGEQNDFVEVMGNVLDNACKYCLEFVEISARQTDEHLYIVVEDDGPGIPLSKREVIFDRGQRVDTLRPGQGVGLAVAREITEQYEGKIVAGESMLGGARMEVIFGRQHSAPKDE

Variants of: B1
Test: enrichment ratio after two sorts for PhoP signalling (ratio (wild type AVST 3.29)); higher = more functional
Details: with PhoP (E. coli)

| Variant | enrichment ratio |
| --- | --- |
| WGMH | ≤ 0.25 |
| ANRC | ≤ 0.25 |
| KGAG | ≤ 0.25 |
| TIPQ | ≤ 0.25 |
| PTHR | ≤ 0.25 |
| KAAL | 1.81 |
| MGAL | 15.5 |
| NGAL | ≤ 0.25 |
| TEAL | 14.7 |
| GGAL | 4.27 |
| RGAL | 0.701 |
| NEAL | ≤ 0.25 |
| TGAL | 15.9 |
| NAAL | ≤ 0.25 |
| TAAL | 11.4 |
| QRAL | ≤ 0.25 |
| MEAL | 8.16 |
| EAAP | ≤ 0.25 |
| LSEF | ≤ 0.25 |
| DGFG | ≤ 0.25 |
| EQRH | ≤ 0.25 |
| KHEV | ≤ 0.25 |
| INFP | ≤ 0.25 |
| TDLE | ≤ 0.25 |

| Variant | enrichment ratio |
| --- | --- |
| NRFY | ≤ 0.25 |
| VSYR | ≤ 0.25 |
| PTNE | ≤ 0.25 |
| FSIC | ≤ 0.25 |
| PHTQ | ≤ 0.25 |
| QAAL | 3.3 |
| QGAL | 15.6 |
| FFAL | ≤ 0.25 |
| LMWN | ≤ 0.25 |
| HINH | ≤ 0.25 |
| KPLN | ≤ 0.25 |
| TSLT | 13.3 |
| TSWI | 3.63 |
| TSLN | 16.9 |
| KSLN | ≤ 0.25 |
| NSLN | ≤ 0.25 |
| FSLS | 9.54 |
| TSLA | 16.6 |
| TSLS | 15.9 |
| KSLA | ≤ 0.25 |
| KSLS | ≤ 0.25 |
| FSLT | 7.83 |
| KSLT | ≤ 0.25 |
| YNRN | ≤ 0.25 |

| Variant | enrichment ratio |
| --- | --- |
| VLSY | 0.334 |
| DDLI | ≤ 0.25 |
| ARIV | ≤ 0.25 |
| HMEL | ≤ 0.25 |
| PRTC | ≤ 0.25 |
| INYQ | ≤ 0.25 |
| ICWY | ≤ 0.25 |
| RSTG | ≤ 0.25 |
| YLPW | ≤ 0.25 |
| WEVD | ≤ 0.25 |
| ANLP | ≤ 0.25 |
| GSFM | ≤ 0.25 |
| GSLM | 20.9 |
| GNLF | 6.83 |
| GSLF | 11.4 |
| GSGM | 8.45 |
| TPLF | ≤ 0.25 |
| KGAD | ≤ 0.25 |
| MQRI | ≤ 0.25 |
| EYAR | ≤ 0.25 |
| AEGG | ≤ 0.25 |
| AEMF | ≤ 0.25 |
| AIYG | 0.334 |
| AEMG | 14.3 |

| Variant | enrichment ratio |
| --- | --- |
| AEMT | 5.41 |
| AEMS | 31 |
| ADYG | ≤ 0.25 |
| AEEG | ≤ 0.25 |
| AEIG | 21.9 |
| AEHG | ≤ 0.25 |
| AEYG | 36.3 |
| QPAL | ≤ 0.25 |
| QTTM | ≤ 0.25 |
| SAVI | 3.04 |
| NWIW | ≤ 0.25 |
| RGNN | ≤ 0.25 |
| GTDL | ≤ 0.25 |
| AEMA | 25.6 |
| AGMA | 5.7 |
| AEGA | 11 |
| IMTE | ≤ 0.25 |
| PMNV | ≤ 0.25 |
| YHPY | ≤ 0.25 |
| TNGH | 7.13 |
| NASS | ≤ 0.25 |
| KASS | 1.62 |
| QASI | 12.8 |
| TASI | 12.5 |

| Variant | enrichment ratio |
| --- | --- |
| TASS | 13.4 |
| KASI | ≤ 0.25 |
| TATC | 7.1 |
| TASK | 0.795 |
| TATS | 19.8 |
| TATH | 3.27 |
| QRSI | ≤ 0.25 |
| NASI | ≤ 0.25 |
| MVMH | ≤ 0.25 |
| DHNH | ≤ 0.25 |
| TATG | 18 |
| KATG | ≤ 0.25 |
| NASC | ≤ 0.25 |
| TASC | 12.7 |
| KASC | ≤ 0.25 |
| NATG | ≤ 0.25 |
| FSNY | ≤ 0.25 |
| TWVT | ≤ 0.25 |
| GCVG | ≤ 0.25 |
| GCIG | 12.8 |
| GCCI | 5.84 |
| QCCG | ≤ 0.25 |
| GYIG | ≤ 0.25 |
| GQIG | 23.8 |

| Variant | enrichment ratio |
| --- | --- |
| GTIG | 1.96 |
| GCCG | 18.1 |
| GCMG | 16.9 |
| GQIV | 0.651 |
| GCGG | ≤ 0.25 |
| GNIG | 1.98 |
| LGAY | ≤ 0.25 |
| SVEV | ≤ 0.25 |
| YSQV | ≤ 0.25 |
| KMDL | ≤ 0.25 |
| NRSD | ≤ 0.25 |
| TNRT | ≤ 0.25 |
| FPTD | ≤ 0.25 |
| IEAY | ≤ 0.25 |
| AHTL | 6.56 |
| AITL | 24.3 |
| AVTL | 12.5 |
| AMTL | 4.39 |
| AVEL | ≤ 0.25 |
| AETL | 15.1 |
| HKTL | ≤ 0.25 |
| TKTL | 16 |
| AVWL | ≤ 0.25 |
| MKTL | ≤ 0.25 |

| Variant | enrichment ratio |
| --- | --- |
| MHYL | ≤ 0.25 |
| ALHS | ≤ 0.25 |
| THYA | ≤ 0.25 |
| TPED | ≤ 0.25 |
| WDQY | ≤ 0.25 |
| IFCF | ≤ 0.25 |
| ASEL | 3.67 |
| AWTL | ≤ 0.25 |
| KKTL | ≤ 0.25 |
| LLTL | ≤ 0.25 |
| ASTL | 20.2 |
| ANTL | 12.9 |
| ADTL | ≤ 0.25 |
| KLTL | ≤ 0.25 |
| VRTL | ≤ 0.25 |
| AKTL | 12.5 |
| ALTL | 15.2 |
| LLVY | ≤ 0.25 |
| YYRY | ≤ 0.25 |
| RSKL | ≤ 0.25 |
| EIAA | ≤ 0.25 |
| SNVV | 7.87 |
| ACTL | 15.2 |
| ACTK | 4.69 |

| Variant | enrichment ratio |
| --- | --- |
| AGAW | ≤ 0.25 |
| PHQA | ≤ 0.25 |
| PNCG | ≤ 0.25 |
| GQWG | ≤ 0.25 |
| GNCW | ≤ 0.25 |
| GQCG | 16.6 |
| GQCE | 21.9 |
| GQCS | 4.33 |
| GVCG | 12.7 |
| NVCW | ≤ 0.25 |
| PWCG | ≤ 0.25 |
| GTCG | 7.53 |
| GQCI | 2.43 |
| GVCW | 11.5 |
| TNLK | ≤ 0.25 |
| EITI | ≤ 0.25 |
| RPCA | ≤ 0.25 |
| WVGL | ≤ 0.25 |
| NTRE | ≤ 0.25 |
| RRCS | ≤ 0.25 |
| NLFK | ≤ 0.25 |
| SDVW | ≤ 0.25 |
| PHGP | ≤ 0.25 |
| QPGC | ≤ 0.25 |

| Variant | enrichment ratio |
| --- | --- |
| TMNC | 15.3 |
| TMGC | 11.3 |
| QGGC | 19.5 |
| TMTC | 13.5 |
| KCGC | ≤ 0.25 |
| KMNC | ≤ 0.25 |
| NHGC | ≤ 0.25 |
| DMNC | ≤ 0.25 |
| FFGC | ≤ 0.25 |
| TMPC | ≤ 0.25 |
| TMNK | ≤ 0.25 |
| EFVE | ≤ 0.25 |
| GASP | ≤ 0.25 |
| HAHN | ≤ 0.25 |
| TMGQ | 5.04 |
| DMLC | ≤ 0.25 |
| TMLC | 13.8 |
| TMPP | ≤ 0.25 |
| TCGC | 23.2 |
| MIGC | 41.4 |
| NMLC | ≤ 0.25 |
| TMGA | 17.5 |
| VEGC | ≤ 0.25 |
| GMGC | ≤ 0.25 |

| Variant | enrichment ratio |
| --- | --- |
| MEGC | ≤ 0.25 |
| MITC | ≤ 0.25 |
| ATVL | 4.07 |
| EFKF | ≤ 0.25 |
| SCEM | ≤ 0.25 |
| TMCR | 20.7 |
| NQGC | ≤ 0.25 |
| TGGC | 11.2 |
| AIGC | 5.62 |
| TMTS | 11.7 |
| TMWA | ≤ 0.25 |
| THGC | 5.27 |
| TMKR | ≤ 0.25 |
| TMPI | ≤ 0.25 |
| TMQR | 8.83 |
| CFGC | ≤ 0.25 |
| AQGC | 12.4 |
| RMSH | ≤ 0.25 |
| QWWT | ≤ 0.25 |
| TGKL | ≤ 0.25 |
| NNCI | ≤ 0.25 |
| HTDV | ≤ 0.25 |
| IQST | ≤ 0.25 |
| SVER | ≤ 0.25 |

| Variant | enrichment ratio |
| --- | --- |
| HCRQ | ≤ 0.25 |
| NKWN | ≤ 0.25 |
| SSGC | 13.8 |
| KAGC | ≤ 0.25 |
| VGGC | ≤ 0.25 |
| SRGC | ≤ 0.25 |
| TDGC | 17.1 |
| LTGC | ≤ 0.25 |
| KSGC | ≤ 0.25 |
| TAGC | 13.9 |
| FDGC | ≤ 0.25 |
| MLHI | 1.88 |
| WSGR | ≤ 0.25 |
| TCPW | ≤ 0.25 |
| LTCV | ≤ 0.25 |
| RIDL | ≤ 0.25 |
| TYQH | ≤ 0.25 |
| CKSI | ≤ 0.25 |
| WTRS | ≤ 0.25 |
| TFHR | ≤ 0.25 |
| YNLV | 1.85 |
| DWIL | ≤ 0.25 |
| THQY | 15 |
| NVSY | ≤ 0.25 |

| Variant | enrichment ratio |
| --- | --- |
| NHQY | ≤ 0.25 |
| TQID | ≤ 0.25 |
| TQSY | 12.3 |
| FQAY | ≤ 0.25 |
| LAAY | ≤ 0.25 |
| DWSY | ≤ 0.25 |
| SHQY | ≤ 0.25 |
| TQII | 15.7 |
| FQII | ≤ 0.25 |
| TQAY | 17 |
| EFDW | ≤ 0.25 |
| DSGT | ≤ 0.25 |
| HYAH | ≤ 0.25 |
| YAPS | 0.949 |
| YQLH | 0.516 |
| HVYR | ≤ 0.25 |
| LAQY | ≤ 0.25 |
| KSQY | ≤ 0.25 |
| TQQY | 15.1 |
| TSQY | 13.5 |
| MMQY | ≤ 0.25 |
| TQEY | ≤ 0.25 |
| SPQY | ≤ 0.25 |
| TVQY | 19.2 |

| Variant | enrichment ratio |
| --- | --- |
| NVQY | ≤ 0.25 |
| VSHP | ≤ 0.25 |
| ARTY | ≤ 0.25 |
| IGHH | 2.36 |
| LVAL | ≤ 0.25 |
| YMKE | ≤ 0.25 |
| RLRC | ≤ 0.25 |
| VTEL | ≤ 0.25 |
| VTML | 15.3 |
| QSML | 3.2 |
| YSML | 14.4 |
| FSML | 12.7 |
| RSML | ≤ 0.25 |
| VFML | ≤ 0.25 |
| VSML | 15.7 |
| VYML | ≤ 0.25 |
| FQML | 0.396 |
| LPWT | ≤ 0.25 |

Reference: a collection of fitness landscapes (doi:10.1126/science.1257360)
